This is an account of results in PubChem BioAssay (NCI).

Assay in all cases: NCI-60 one-dose screen, 48 h (100 = growth as untreated, 0 = no growth, -100 = all killed)
One assay relates to UACC-62 melanoma.
Another assay deals with TK-10 renal.
The subject of another assay is HCT-15 colon. The conditions noted are these: 10 µM.
Another assay has as its system HT29 colon. The following applies: 10 µM.
The test system of another assay is SNB-75 CNS. The conditions noted are these: 10 µM.
The subject of the next assay is SNB-19 CNS. The following applies: 10 µM.
For the next assay, the system named is U251 CNS. The conditions noted are these: 10 µM.
A further assay relates to PC-3 prostate. The following applies: 10 µM. As to the method: (§1) Growth inhibition of the PC-3 human tumor cell line is measured as a screen for anti-cancer activity. Cells are grown in 96 well plates and exposed to the test compound for 48 hours. Compounds are tested at a single concentration, which is 10^-5 M for most compounds. The reported endpoint is percent growth (GI% or GIPRCNT), where numbers from 0 - 100% represent growth inhibition, and numbers from -100% - 0 represent cell death. For example, a value of 40 represents 60% growth inhibition. A value of 0 means no net growth occurred over the course of the experiment. A value of -40 indicates 40% of cells at the beginning of the experiment died by the end of the experiment. A value of -100 means all cells are dead at the end of the experiment.
(§2) NCI-60 Human Tumor Cell Lines Screen was performed using the standard one-dose NCI protocol, which is described in more detail at https://dtp.cancer.gov/discovery_development/nci-60/default.htm.
(§3) Compounds with GIPRCNT values below 10 were considered active. Activity score was based on GIPRCNT using the following formula: […]
(§4) Score is 0 for GIPRCNT values of 100 or above, 50 for GIPRCNT values of 0, and 100 for GIPRCNT values of -100.

A further assay deals with SK-MEL-5 melanoma. The conditions noted are these: 10 µM.
The next assay relates to LOX IMVI melanoma. The following applies: 10 µM.
Another assay has as its system SK-MEL-28 melanoma. The conditions noted are these: 10 µM.
The subject of the next assay is SK-MEL-2 melanoma. The conditions noted are these: 10 µM.
A further assay concerns EKVX NSCLC. The conditions noted are these: 10 µM.
Another assay deals with SN12C renal. The conditions noted are these: 10 µM.
For the next assay, the system named is UO-31 renal. The following applies: 10 µM. As to the method:
as §1, with “UO-31” for “PC-3”
as §2, §3, §4

A further assay has as its system ACHN renal. The following applies: 10 µM.
A further assay deals with CAKI-1 renal. The conditions noted are these: 10 µM.
In another assay the test system is A498 renal. The conditions noted are these: 10 µM.
The subject of the next assay is CCRF-CEM leukemia. The following applies: 10 µM.
Another assay relates to MOLT-4 leukemia. The conditions noted are these: 10 µM.

Values joined by “and” are separate entries in the source; they are usually repeats but may differ in a detail not shown here. Identical values can stand only once. Compounds without any hit were thinned out: in the full panel of roughly 83,000, 20% have a hit.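 The test compound was applied at a single concentration to cells in 96-well plates for 48 hours, and percent growth was recorded.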 Active and inactive are the calls of the source.

As to `COc1cc([C@@H]2c3cc4c(cc3[C@@H](Nc3ccc(NC(=O)c5cc([N+](=O)[O-])cn5C)cc3)[C@H]3COC(=O)[C@H]23)OCO4)cc(OC)c1O`, the results for the growth with UACC-62 melanoma (100 µM) and in the assay with TK-10 renal (100 µM) were -35.1% (active) and -28.8% (active), respectively.
As for `CC1=CC(=C(c2ccc(N)cc2)c2ccc(N)cc2)C=CC1=N`, the growth in the assay on HCT-15 colon is 53.9% (inactive) and 73.4% (inactive); with HT29 colon it was 6.75% (active) and 10.4% (inactive); in the assay with SNB-75 CNS, -1.98% (active) and 23.7% (inactive); in the assay with SNB-19 CNS, 17.9% (inactive) and 21.6% (inactive); with U251 CNS, 17.4% (inactive) and 10.6% (inactive); in the assay on PC-3 prostate, 9.47% (active) and 18.5% (inactive). In addition, the growth was -37.3% (active) and -25.8% (active) in the assay on SK-MEL-5 melanoma; -20.2% (active) and 22.6% (inactive) in the assay with UACC-62 melanoma (10 µM); 7.6% (active) and 22.4% (inactive) in the assay on LOX IMVI melanoma; 28.8% (inactive) and 45.9% (inactive) with SK-MEL-28 melanoma; -27.7% (active) and 41.7% (inactive) with SK-MEL-2 melanoma; 15.5% (inactive) and 46.2% (inactive) with EKVX NSCLC. Further, the growth in the assay with SN12C renal was 10.3% (inactive) and 6.77% (active); in the assay with UO-31 renal, 32% (inactive) and 85.8% (inactive); in the assay with TK-10 renal (10 µM) it was 38.2% (inactive) and 15.3% (inactive); in the assay with ACHN renal, 28.9% (inactive) and 58.6% (inactive); in the assay on CAKI-1 renal, 65.5% (inactive); in the assay on A498 renal, -7.24% (active) and 57.3% (inactive). Besides, the growth with CCRF-CEM leukemia is 19.3% (inactive) and 35.8% (inactive); in the assay with MOLT-4 leukemia, 10.4% (inactive) and 51.9% (inactive).
`O=[N+]([O-])c1cc[n+]([O-])cc1`: the growth with HCT-15 colon was 112% (inactive); in the assay with HT29 colon, 105% (inactive); with SNB-19 CNS, 88.5% (inactive); in the assay with U251 CNS, 111% (inactive); with PC-3 prostate it was 101% (inactive); in the assay on SK-MEL-5 melanoma it was 95% (inactive). For the same compound, the growth is 91.1% (inactive) with UACC-62 melanoma (10 µM); 96.3% (inactive) with LOX IMVI melanoma; 115% (inactive) in the assay with SK-MEL-28 melanoma; 110% (inactive) with SK-MEL-2 melanoma; 110% (inactive) in the assay on EKVX NSCLC; 92.8% (inactive) with SN12C renal. The growth in the assay with UO-31 renal was 93.6% (inactive); with TK-10 renal (10 µM), 110% (inactive); with ACHN renal it was 114% (inactive); with CAKI-1 renal it was 106% (inactive); in the assay with A498 renal, 93.8% (inactive); in the assay with CCRF-CEM leukemia, 121% (inactive). The growth with MOLT-4 leukemia is 69.3% (inactive).
`Cc1cc(N(CCOS(C)(=O)=O)CCOS(C)(=O)=O)ccc1C=Nc1ccc(-c2nc(Cc3ccccc3)sc2C)cc1`: the growth in the assay with HCT-15 colon is 55% (inactive); in the assay with HT29 colon it was 46.2% (inactive); with SNB-75 CNS it was -1.26% (active); in the assay with SNB-19 CNS it was 39.5% (inactive); in the assay with U251 CNS, 43.2% (inactive); in the assay with PC-3 prostate it was 55% (inactive). Also, the growth in the assay on SK-MEL-5 melanoma is 45.2% (inactive); with UACC-62 melanoma (10 µM) it was 37.8% (inactive); in the assay on LOX IMVI melanoma, 34.9% (inactive); with SK-MEL-2 melanoma, 86.3% (inactive); with EKVX NSCLC, 11.1% (inactive); in the assay with SN12C renal, 52.3% (inactive). Moreover, the growth was 22.2% (inactive) in the assay with UO-31 renal; 14.2% (inactive) with TK-10 renal (10 µM); -23.2% (active) with ACHN renal; -32% (active) in the assay on CAKI-1 renal; -48.7% (active) in the assay with A498 renal; 23.4% (inactive) in the assay with CCRF-CEM leukemia. Besides, in the assay on MOLT-4 leukemia, the growth is 14.2% (inactive).
For `COc1ccc(C(=O)C(CN(C)C)CN(C)C)cc1`, the growth in the assay on HCT-15 colon is 46.6% (inactive); with HT29 colon it was -77.3% (active); in the assay with SNB-75 CNS, 76.4% (inactive); in the assay on SNB-19 CNS it was 103% (inactive); in the assay on U251 CNS, 102% (inactive); in the assay on PC-3 prostate, 89.6% (inactive). The growth in the assay with SK-MEL-5 melanoma is 101% (inactive); in the assay with UACC-62 melanoma (10 µM), 73.4% (inactive); in the assay on LOX IMVI melanoma, 82.4% (inactive); in the assay with SK-MEL-28 melanoma, 83.1% (inactive); in the assay with SK-MEL-2 melanoma it was 149% (inactive); in the assay on EKVX NSCLC, -17% (active). Also, the growth is 98.9% (inactive) in the assay on SN12C renal; 17% (inactive) in the assay with UO-31 renal; 15.7% (inactive) in the assay with TK-10 renal (10 µM); -85.5% (active) in the assay with ACHN renal; -84.8% (active) in the assay on CAKI-1 renal; 99% (inactive) in the assay on A498 renal. For the same compound, the growth is 36.3% (inactive) with CCRF-CEM leukemia and -32% (active) with MOLT-4 leukemia.
